Inconclusive results are not listed. Active and inactive are the calls of the source. The call rests on the fitted dose curve; in most records, active means well fitted inhibition curve with a large enough effect; inconclusive means small, poorly fitted or top-dose-only effect; inactive means flat fitted curve, though single readings scatter.
On the % scale 0 is the no-effect control and ±100 the full control effect; potency means the concentration at half of the fitted maximal effect.

The nature of the experiment: P-glycoprotein substrates identified in KB-8-5-11 adenocarcinoma cell line, qHTS therapeutic library screen (AID 1346987). Further: nearly all actives have a fitted effect of over 65% in size. Particulars: KB-8-5-11 (P-gp overexpressing) viability, CellTiter-Glo, 72 h; series mostly up to 44.5 µM; activity change, negative = cytotoxicity: at the top concentration. The essentials:
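KB-8-5-11, a colchicine-selected P-gp-overexpressing KB-3-1 subline, was grown without colchicine for the assay. Cells were seeded at 500 cells/well, dosed in concentration-response and incubated 72 h at 37 degree C, 5% CO2. Viability was read by CellTiter-Glo luminescence.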
`COC1=CC(=O)O/C1=C(/OC)[C@@H]1O[C@H]1c1ccccc1`: the “activity change, negative = cytotoxicity” value was 0.237% (inactive).
Consider `CC(/C=C/C(=O)NO)=C\[C@@H](C)C(=O)c1ccc(N(C)C)cc1`, for which the Potency is 0.58 µM (active).
Consider `CCN(CC)C(=O)c1ccc(Nc2nc(OCC3CCCCC3)c3[nH]cnc3n2)cc1`, for which the Potency was 18.4 µM (active).
Regarding `Cn1ncc(Cl)c1-c1cc(C(=O)NC(CN)Cc2ccc(F)c(F)c2)oc1Cl` (stereo not given), the Potency is 14.6 µM (active).
On to `Cc1ccc(/C(=C\CN2CCCC2)c2cccc(/C=C/C(=O)O)n2)cc1`, for which the “activity change, negative = cytotoxicity” value was -15.9% (inactive).
As for `C/C(=C(/CCO)SSCC1CCCO1)N(C=O)Cc1cnc(C)nc1N` (stereo not given), the Potency result was “inactive”.
On to `COc1ccc(S(=O)(=O)Nc2cc(Cl)cc(Cl)c2OC)cc1N1CCNCC1`, for which the “activity change, negative = cytotoxicity” value was -22.1% (inactive).
As to `CCC(C(C)O)n1ncn(-c2ccc(N3CCN(c4ccc(OCC5COC(Cn6cncn6)(c6ccc(F)cc6F)C5)cc4)CC3)cc2)c1=O` (stereo not given), the Potency was 18.4 µM (active).
For `CCOC(=O)Cc1cccc(-c2cc(CCCCCCc3ccc(O[C@H]4O[C@H](COC(C)=O)[C@@H](OC(C)=O)[C@H](OC(C)=O)[C@@H]4OC(C)=O)c(-c4cccc(CC(=O)OCC)c4)c3)ccc2O[C@H]2O[C@H](COC(C)=O)[C@@H](OC(C)=O)[C@H](OC(C)=O)[C@@H]2OC(C)=O)c1`, the “activity change, negative = cytotoxicity” value was 1.83% (inactive).
On to `Cc1cc(C(=O)Nc2cc(Nc3ccc4c(/C=C/c5ccccn5)n[nH]c4c3)ccc2F)n(C)n1`, for which the Potency is 18.4 µM (active).
Consider `O=[N+]([O-])c1cn2c(n1)OC[C@@H](OCc1ccc(-c3ccc(OC(F)(F)F)cc3)nc1)C2`, for which the “activity change, negative = cytotoxicity” value was -4.02% (inactive).
On to `Nc1nc2c(s1)CCN(Cc1ccc(Cl)cc1)CC2`, for which the “activity change, negative = cytotoxicity” value was 4.43% (inactive).
For the molecule `C#CCCCn1cc(-c2cccc3c2N[C@H](C)CC(=O)N3)cn1`, the Potency was 1.46 µM (active).
Turning to `O=C(NCCO)c1cccc(-c2cc(Nc3ccc(OC(F)(F)F)cc3)ncn2)c1`, the “activity change, negative = cytotoxicity” value is -23.1% (inactive).
Take `O=C(NC1CCN(CCCCC2(C(=O)NCC(F)(F)F)c3ccccc3-c3ccccc32)CC1)c1ccccc1-c1ccc(C(F)(F)F)cc1`: the Potency was 20.6 µM (active).
On to `Nc1c(S(=O)(=O)c2ccccc2)c2nc3ccccc3nc2n1-c1ccc(F)cc1`, for which the “activity change, negative = cytotoxicity” value is -20.3% (inactive).
With `C/C(=C/C=C\C=C\Cc1cnco1)[C@@H](O)C(C)(C)C(N)=O`, the “activity change, negative = cytotoxicity” value was -21.1% (inactive).
Consider `CC1CCC/C=C/C(=O)c2c(O)cc(O)cc2CC(=O)O1` (stereo not given), for which the Potency is 5.8 µM (active).
As for `COc1c2c(nc3occc13)C(CC=C(C)C)(OC)C(O)CC2` (stereo not given), the “activity change, negative = cytotoxicity” value is -23% (inactive).
Take `CCC(CC)C(c1ccc(Nc2nc3ccccc3s2)cc1)n1cncn1` (stereo not given): the Potency was 23.1 µM (active).
Consider `CCC/C=C\C=C/CCc1cc(O)c([C@@H]2O[C@H](CO)[C@@H](O)[C@H](O)[C@H]2O)c(O)c1C(=O)OC`, for which the “activity change, negative = cytotoxicity” value is -5.96% [at 17.3 µM] (inactive).
In the case of `Cc1cc(-c2ncc(-c3cccnc3)cc2/C=C/c2ccccc2)cnc1-c1cccnc1`, the Potency was 10.3 µM (active).
For `Cc1ccccc1C(C(=O)NC1CCCCC1)N(C(=O)Cn1cnc2ccccc21)c1cccc(F)c1` (stereo not given), the Potency is 23.1 µM (active).
`C/C=C(/C)C(=O)OC1CC(C)(C)CC2C3=CCC4C5(C)CCC(O[C@@H]6O[C@H](C(=O)O)[C@@H](O)[C@H](O)[C@H]6O[C@@H]6O[C@H](CO)[C@H](O)[C@H](O[C@@H]7OC[C@H](O)[C@H](O)[C@H]7O[C@@H]7O[C@H](CO)[C@@H](O)[C@H](O)[C@H]7O)[C@H]6O)C(C)(C)C5CCC4(C)C3(C)C(O)C(O)C12CO` (stereo not given in full): the activity change, negative = cytotoxicity is -17.3% [at 9.29 µM] (inactive).
As to `O=S(=O)(O)Oc1ccc(C(c2ccc(OS(=O)(=O)O)cc2)c2ccccn2)cc1`, the “activity change, negative = cytotoxicity” value is 8.69% (inactive).
Consider `Fc1ccc(-c2nc(C3CCNCC3)sc2-c2ccnc(NC3CC3)n2)cc1`, for which the Potency is 13 µM (active).
Take `CCCCCCCCCCCCCCCC(=O)O[C@@H]1CC(C)=C(/C=C/C(C)=C/C=C/C(C)=C/C=C/C=C(C)/C=C/C=C(C)/C=C/C2=C(C)C[C@@H](OC(=O)CCCCCCCCCCCCCCC)CC2(C)C)C(C)(C)C1`: the “activity change, negative = cytotoxicity” value was 2.82% (inactive).
With `COc1cc2c(cc1OC)CN(C(=O)/C=C/c1c(-c3ccccc3)n(C)c3ncccc13)CC2`, the Potency was 20.6 µM (active).
`N[C@@H](C(=O)N[C@H]1C(=O)N2C(C(=O)O)=C(Cl)CC[C@H]12)c1ccccc1`: the “activity change, negative = cytotoxicity” value is -0.412% (inactive).
`O=C[C@H](O)[C@@H](O)[C@H](O)[C@H](O)CO`: the “activity change, negative = cytotoxicity” value was 10.6% (inactive).
In the case of `COC(=O)c1sccc1S(=O)(=O)Nc1ccc(Nc2ccccc2)cc1OC`, the “activity change, negative = cytotoxicity” value was -24.5% (inactive).
On to `COc1ccc(C2(CNC(=O)c3ccc(NC(=O)c4ccco4)cc3)CCOCC2)cc1`, for which the “activity change, negative = cytotoxicity” value was -5.93% (inactive).
Take `OC1CCC(Nc2nc(-c3ccccc3)nc3[nH]ccc23)CC1` (stereo not given): the “activity change, negative = cytotoxicity” value was -10.1% (inactive).
With `COc1ccc(CNCc2cccc3ccccc23)cc1`, the “activity change, negative = cytotoxicity” value is -15.9% (inactive).
Turning to `CS/C=C/C(=O)O[C@@H]1CCC2=CC(=O)C(=C(C)C)C[C@]2(C)[C@H]1C`, the “activity change, negative = cytotoxicity” value was -25.4% (inactive).
Take `CN(C)C(=O)NC1(c2ccccc2)CCN(CCC[C@]2(c3ccc(Cl)c(Cl)c3)CCCN(C(=O)c3ccccc3)C2)CC1`: the Potency is 18.4 µM (active).
Turning to `OCC(O)COc1ccc(Cl)cc1` (stereo not given), the “activity change, negative = cytotoxicity” value is 10.7% (inactive).
Regarding `CO[C@H]1[C@@H](O)[C@H](N)[C@@H](O[C@H]2O[C@H]([C@H](C)N)CC[C@H]2N)[C@H](O)[C@@H]1N(C)C(=O)CN`, the “activity change, negative = cytotoxicity” value was 0.911% (inactive).
Turning to `O=C(NCCCNc1nc(Nc2cccc(CN3CCOCC3)c2)ncc1C1CC1)C1CCC1`, the Potency was 10.3 µM (active).
`CCC/C=C/C=C/C1CC(O)C2(O)C(=O)OCC12` (stereo not given): the molecule was classed as inactive.

The values are drawn from PubChem BioAssay (NCATS).
